Pf growth 96h: P. falciparum growth inhibition at 96 hours | P. falciparum luciferase reporter growth, 96 h | Potency, µM (doses to about 28.7 µM), for the others: at the highest dose activity change, negative = inhibition, hits mostly inhibitors | 320,000 compounds, 6.9% hits | AID 504834; further: on the % scale 0 is the no-effect control and ±100 the full control effect
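Plates of compound plus infected erythrocytes (2% hematocrit, 0.05% parasitemia final) incubate 96 hours, 37 C, 5% CO2. Detection reagent added; reduced luminescence from the parasites' luciferase reporter flags inhibition.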
SARS PLpro yeast: blocks SARS-CoV papain-like protease in a yeast assay. S. cerevisiae expressing SARS-CoV PLpro, growth rescue. 330,000 compounds, 0.19% hits. Potency, µM (doses to about 32.9 µM), without a hit: top-dose activity, positive = growth rescue, most hits filed as activators; calls by dose curve; further: 0% is about no effect; nearly all actives have a fitted effect of over 55% in size
NS1 inh: influenza NS1 inhibition; 270,000 compounds, 0.4% hits; Potency, µM (series often up to 46.1 µM), for inactives: top-dose activity, positive = more growth; AID 2326; calls by dose curve; further: actives are rising curves; nearly all actives have a fitted effect of over 50% in size
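Compounds were scored for reversing the slow growth caused by influenza A NS1 in S. cerevisiae, measured by optical density at 600 nm. Assay medium contained 2% galactose at pH 6.0; NS1-free yeast of the same strain were the positive control.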
Pf growth 48h: P. falciparum growth inhibition at 48 hours (one generation) | P. falciparum luciferase growth in erythrocytes, 48 h | Potency, µM (doses to about 28.7 µM), without a hit: top-dose activity change, negative = inhibition, most hits filed as inhibitors | 310,000 compounds, 5.9% hits | AID 504832; further: on the % scale 0 is the no-effect control and ±100 the full control effect
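Luminescence readout; reporter = integrated firefly luciferase in P. falciparum. RBC culture at 2% hematocrit, 0.1% parasitemia final, 37 C/5% CO2; decreased signal taken as growth inhibition.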
An asterisk follows results filed as active; u = inconclusive; x = no result shown. In the library only some 10% were active in any assay of this set; here they are far more common. Unless noted, the call rests on the fitted dose curve; in most records, active means well fitted inhibition curve with a large enough effect; inconclusive means small, poorly fitted or top-dose-only effect, or another doubt; inactive means no such curve, though single readings can be large or run the other way. Potency means the concentration at half of the fitted maximal effect.

SMILES	Pf growth 96h	SARS PLpro yeast	NS1 inh	Pf growth 48h
Cc1cc(C(=O)N/N=C/c2cc(Br)cc(Br)c2OC(=O)c2cccc(F)c2)n[nH]1	u	28.3%	x	11.7µM*
Brc1cnc2nc(SCc3nc4ccccc4[nH]3)[nH]c2c1	33.9%	0.9%	u	u
CNc1c([N+](=O)[O-])cnn1-c1ccc(C)cc1	u	0.3%	-5.5%	3.29µM*
CCN1C(=O)[C@H]2[C@@H](c3ccc(-c4ccc(OC)cc4)c(OC)c3)N3CCCC[C@@]3(C(=O)OC)[C@H]2C1=O	9.28µM*	-2.1%	x	11.7µM*
O=C(c1nn2c(C(F)(F)F)cc(-c3cccs3)nc2c1Cl)N1CCCc2ccccc21	10.4µM*	-2.3%	1.2%	28.5%
CC1CCN(C(=O)c2ccc(N3CC4CC(C3)c3cccc(=O)n3C4)c([N+](=O)[O-])c2)CC1 (stereo not drawn)	2.33µM*	9.6%	-2.2%	8.9%
COc1ccc(-c2csc3ncnc(N4CCN(S(=O)(=O)c5ccc(C(C)=O)cc5)CC4)c23)cc1	2.33µM*	-1.2%	x	1.65µM*
Cc1cc(C(=O)N/N=C\c2cc(C(C)(C)C)ccc2O)n[nH]1	2.5%	u	-30.2%	11.7µM*
COc1cc(C(=O)Nc2cc(S(C)(=O)=O)ccc2Cl)ccc1OCC(=O)N1CCOCC1	-10.4%	-5.4%	x	-9.9%
CCN(CC(=O)Nc1ccc2c(c1)OCCO2)C(=O)c1ccc(C(F)(F)F)cc1	96.6%	-0.1%	x	86.4%
CNC1=CN(O)C(c2ccccc2)=c2cc(Cl)ccc2=N1	13.5µM*	x	x	19µM*
O=C(NCc1ccncc1)C(=O)N/N=C/c1ccccn1	13.9%	-0.9%	6.3%	35.1%
CC(=O)Nc1cccc(NC(=O)CSc2nn3c(=O)c(C)nnc3s2)c1	5.22µM*	0.7%	0.6%	9.28µM*
CC1=C(C(=O)N2CCCC(C(=O)c3cccc(C(F)(F)F)c3)C2)OCCO1 (stereo not drawn)	13.1µM*	-0.7%	6.2%	u
Cc1ccc(OCCn2cc(C#N)c3ccccc32)cc1	u	6.8%	-6.5%	8.28µM*
CC(=O)N/N=C(\C)C1COc2ccccc2O1 (stereo not drawn)	0.2%	-0.5%	8.1%	9.3%
O=C(CCCNC(=O)/C(=C/c1ccc(F)cc1)NC(=O)c1ccccc1)OCc1ccccc1	u	8.5%	-26.5%	-23.3%
CC(C)(C)n1nc(-c2ccc(F)cc2)c2c(N)ncnc21	14.7µM*	-25.8%	14.7%	11.7µM*
CC(=O)NC(CC(=O)OCC(=O)c1c(N)n(CC(C)C)c(=O)n(C)c1=O)c1ccccc1 (stereo not drawn)	9.28µM*	3.4%	x	11.7µM*
COc1ccc(C(=O)NC2CCCc3ccccc32)c(OC)c1OC (stereo not drawn)	3.9%	-2.2%	-6.5%	1.9%
Fc1ccc2[nH]c3c(NCCN4CCOCC4)ncnc3c2c1	4.15µM*	-3.9%	-9.6%	3.29µM*
CC(C)CCn1c(Sc2nc3ccccc3o2)nc2c1c(=O)[nH]c(=O)n2C	-29.2%	-2.7%	-9.0%	u
C[N+]12CCCC[C@@H]1CCC(=C(c1cccs1)c1cccs1)C2 (stereo partly drawn)	-9.0%	x	x	4.26µM*
CC1(C)CC(NC(=O)C2CCN(S(=O)(=O)c3ccc(F)cc3)CC2)CC(C)(C)N1	-39.0%	u	-6.7%	10.4%
Cc1ccc(CNC(=O)C2CCCN(S(=O)(=O)c3cccc4nonc34)C2)cc1 (stereo not drawn)	u	2.0%	6.3%	1.4%
SMILES	Pf growth 96h	SARS PLpro yeast	NS1 inh	Pf growth 48h
CC1CCCC(NC(=O)c2cccs2)C1C (stereo not drawn)	u	1.8%	x	u
O=C(CN1C2CCC1CC(O)(c1cccnc1)C2)Nc1ccc2c(c1)OCO2 (stereo not drawn)	8.28µM*	-1.6%	3.9%	12.3%
Cc1cc(C(=O)N/N=C/c2cc(Br)cc(Br)c2OC(=O)c2ccccc2)n[nH]1	21.0%	0.0%	u	u
COc1ccc(C2NS(=O)(=O)OCC2C)cc1 (stereo not drawn)	23.4%	-16.7%	-11.0%	30.0%
Nc1c(Cl)cc(C2=NCCn3nc4cc(C(F)(F)F)ccc4c32)cc1Cl	u	0.9%	x	u
CCOP(=O)(c1ccc(N(C)C)cc1)C(O)c1ccccc1 (stereo not drawn)	x	2.5%	-0.5%	11.7µM*
Clc1ccc2[nH]c3c(NCCN4CCOCC4)ncnc3c2c1	30.1%	-1.1%	-0.8%	3.7µM*
COc1nc(Nc2ccc(C(C)=O)cc2)nc(OC)n1	-8.1%	-2.5%	12.2%	14.7µM*
O=S(=O)(c1ccccc1Cl)N1CCC(O)(c2ccc3c(c2)OCO3)CC1	2.94µM*	13.6%	-37.4%	6.2%
COc1ccc(Cl)cc1C(=O)Nc1cccc2ncccc12	0.233µM*	-2.1%	-28.0%	u
COc1ccccc1NS(=O)(=O)c1cccc(NS(=O)(=O)c2cc(C(=O)O)ccc2OC)c1	x	7.0%	x	x
COc1ccc(Nc2nc(OC)nc(OC)n2)cc1	u	0.5%	-1.8%	u
O=C(Nc1ccccc1)C1=C[C@@H](C2CC2)C[C@@H](OCCCCO)O1	82.2%	-2.1%	-3.8%	61.3%
O=C(NCC(c1ccc(F)cc1)N1CCOCC1)c1nn(-c2ccccc2)c(=O)c2ccccc12 (stereo not drawn)	u	-0.8%	x	9.28µM*
O=C(CCN1CCOCC1)Nc1cc(C(=O)Nc2ccc(Cl)cc2)ccc1N1CC2CC(C1)c1cccc(=O)n1C2 (stereo not drawn)	u	-1.5%	-19.2%	11.7µM*
Cc1cccc(N(C(=O)Cc2cccs2)C(C(=O)NC2CCCC2)c2ccncc2)c1 (stereo not drawn)	-16.5%	6.4%	-3.4%	-48.3%
CC1=C(C(=O)N2CCCC(N3CCN(c4cccc(C(F)(F)F)c4)CC3)C2)OCCO1 (stereo not drawn)	13.1µM*	-2.2%	-5.1%	-17.4%
COc1ccc(C(=O)NNC(=O)c2ccc3ccccc3n2)cc1	-7.5%	0.1%	x	-28.9%
Cc1ccc(S(=O)(=O)N2[C@@H](c3ccc(F)cc3)C(C(=O)O)=CC[C@H]2c2cccs2)cc1	u	-2.0%	x	u
COc1ccc(NC(=O)Nc2cc(C(=O)O)ccc2N2CC3CC(C2)c2cccc(=O)n2C3)c(OC)c1 (stereo not drawn)	-24.2%	-4.9%	u	0.0%
O=C(Nc1ccc(C(=O)OC[C@@H]2CCCN3CCCC[C@H]23)cc1)c1cccc(Br)c1	2.62µM*	13.1%	1.3%	1.85µM*
NCCCNc1nc(N)c([N+](=O)[O-])c(NC2CCCCC2)n1	u	-1.4%	1.5%	2.33µM*
Cn1c(N)c(C(=O)COC(=O)CC(NC(=O)c2ccccc2Cl)c2ccccc2)c(=O)n(C)c1=O (stereo not drawn)	u	1.5%	x	1.31µM*
Cc1nc(C)c(C(=O)OCC(=O)NCCc2ccc(F)cc2)s1	-2.8%	0.1%	x	-10.1%
CC(C(=O)NC1CCCCCC1)c1ccc([N+](=O)[O-])cc1 (stereo not drawn)	8.28µM*	-1.4%	-14.5%	-17.1%
